The whole screen tested about 75,000 compounds, of which about 5,700 (7.6%) were called active. A call without a number means that no potency is given here. About 7% were inconclusive and are not listed. Calls come from the whole dose curve; as a rule, active = well fitted inhibition curve with a large enough effect; inconclusive = small, poorly fitted or top-dose-only effect; inactive = no such curve, though single readings can be large or run the other way. The sample as a whole holds a higher share of actives than the screen did.
Molecular target: 3-hydroxyacyl-CoA dehydrogenase type-2 (Homo sapiens) (UniProt Q99714)
Assay: qHTS Assay for Inhibitors of HSD17B4, hydroxysteroid (17-beta) dehydrogenase 4;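 note: the protocol describes HADH2 (HSD17B10) and not the HSD17B4 of the title; nearly all actives have a fitted effect of over 70% in size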
Settings: recombinant HSD17B10, NADH fluorescence kinetic; series mostly up to 57.1 µM
Summary of the method: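 Activity followed as NADH fluorescence increase (ex 360, em 450 nm) every 30 seconds for 4 min, using final 90 uM beta-hydroxybutyryl CoA and 1 mM NAD+. Recombinant His-tagged enzyme, 20 nM, pH 9.0 Tris buffer, 15 min compound preincubation.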
Potency is the fitted concentration of half-maximal effect.

Row | SMILES | Potency
1 | Cc1ccc(C)c(NS(=O)(=O)c2cc(Br)cnc2N)c1 | inactive
2 | O=C(NCCc1ccc(Cl)cc1)C1CC(=O)N(C2CCCCC2)C1 (stereo not given) | inactive
3 | CSc1ccc(-c2c(C#N)c(N)nc3c2c(C)nn3-c2ccccc2)cc1 | 31.6 µM (active)
4 | COCc1nc2ccccc2n1Cc1ccccc1Br | inactive
5 | O=C(NCc1ccc2c(c1)OCO2)c1ccc2c(c1)C(=O)N(CC1CCCO1)C2=O (stereo not given) | inactive
6 | CC(=O)Nc1ccc(S(=O)(=O)N2CCCC2C(=O)O)cc1 (stereo not given) | inactive
7 | COCCCNC(=O)c1c(F)c(F)c(F)c(F)c1F | inactive
8 | COc1ccc(C(=O)NC(=O)CSc2nnc(-c3ccco3)n2-c2ccccc2)cc1 | inactive
9 | CC(=O)OC1CCC2(O)CC1(C)CCC1C2CC1(C)C (stereo not given) | inactive
10 | CC(C)[C@H](CO)Nc1nc(Nc2cc(N)cc(Cl)c2)c2ncn(C(C)C)c2n1 | inactive
11 | O=C(NCCN1C(=O)C2C3C=CC(C3)C2C1=O)Nc1ccccn1 (stereo not given) | inactive
12 | CCCN(C/C=C\I)[C@@H]1CCc2cccc(O)c2C1 | inactive
13 | COc1ccc(N(CC(=O)NC(C)(C)C)C(=O)c2ccco2)cc1 | inactive
14 | COc1ccc(-c2nnco2)cc1OC | inactive
15 | O=C1Nc2ccccc2C12Nc1ccccc1S2 (stereo not given) | inactive
16 | c1cncc(-c2nc(N3CCNCC3)c3ccccc3n2)c1 | inactive
17 | COc1ccc2c(=O)cc(-c3ccccc3)oc2c1O | inactive
18 | COCCCn1c2nc3ccccc3nc2c2c(=O)n(Cc3ccc(Cl)cc3)c(C)nc21 | 2 µM (active)
19 | O=C(c1cc(-c2cccs2)on1)N1CCCCC1 | inactive
20 | C=CCn1c(N)c(S(=O)(=O)c2cccs2)c2nc3ccccc3nc21 | 25.1 µM (active)
21 | COCCn1c(CN2CCC(Cc3ccccc3)CC2)nc2c1c(=O)n(C)c(=O)n2C | inactive
22 | Cc1c(O)c(Br)c(C)c(O)c1Br (tested in a mixture with another compound) | 0.794 µM (active)
23 | CC1CCCC(C)N1CCCNC(=O)c1cc2c(=O)n(C)c3ccccc3c2n1C (stereo not given) | 31.6 µM (active)
24 | O=C1c2cccnc2C(=O)N1Cc1cccs1 | inactive
25 | CCn1c(COc2ccccc2)nnc1SCC(=O)Nc1ccc2c(c1)OCCO2 | inactive
26 | CC(=O)Oc1c2c(c3c(c1CC=C(C)C)O[C@@]14C(=CC5CC1C(C)(C)OC4(C/C=C(\C)C(=O)O)C5=O)C3=O)OC(C)(CCC=C(C)C)C=C2 (stereo not given in full) | 20 µM (active)
27 | CC(=O)Nc1ccc(S(=O)(=O)NCCc2ccccc2)cc1 | inactive
28 | Cc1c(C(=O)CN2CCOCC2)[nH]c2ccccc12 | inactive
29 | Cc1ccc(C(=O)NCCNS(=O)(=O)c2ccccc2)cc1 | inactive
30 | CN1CC(=O)N=C1N | inactive

From PubChem BioAssay AID893 (National Center for Advancing Translational Sciences (NCATS), 2007)
